Results: the supplement of paper PMC4840960
Structures can show the parent of a compound that is named as a salt. ± gives the standard deviation of the averaged measurements.

Tests used:
[1] = system: E18 rat cortical neuron-glia co-culture; test: fiber score / MBP score (myelination specific beyond OL differentiation) (ratio); higher = more myelination-specific MBP alignment; details: treatment time: 8 days (DIV5-DIV13)
Procedure, shortened: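 Fiber score divided by MBP score is the read-out; fiber score is continuous MBP fiber length per Olig2+ nucleus, and MBP score is thresholded MBP area × intensity per Olig2+ nucleus. Primary E18 rat cortical co-cultures were dissociated with papain and seeded at 20,000 cells/well on poly-d-lysine/laminin 96-well plates. Library compounds at 1 or 5 µM were given in myelination medium from DIV5 to DIV13, after which cells were fixed in 4 % paraformaldehyde, immunostained for MBP and Olig2 with DAPI, and imaged in four 10X fields per well in duplicate wells.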

[2] = system: E18 rat cortical neuron-glia co-culture; test: myelination (MBP fiber length per Olig2+ nucleus), % of 1 µM DAPT response (DMSO = 0) (% of DAPT); higher = more myelination, active = 50 or more; details: treatment time: 8 days (DIV5-DIV13)
Procedure, shortened: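 Four 10X fields in each of duplicate wells were analysed after cultures were fixed in 4 % paraformaldehyde and immunostained for MBP and Olig2, with DAPI as the nuclear counterstain. The cultures were papain-dissociated primary E18 rat cortical co-cultures at 20,000 cells/well on poly-d-lysine/laminin 96-well plates, dosed with library compounds at 1 or 5 µM in myelination medium from DIV5 to DIV13. The myelination readout was continuous straight MBP fiber length per Olig2+ nucleus, with 0.1 % DMSO set to 0 and a 1 µM positive control set to 100.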

Compound | fiber score / MBP score ([1]; 1 µM) | fiber score / MBP score ([1]; 5 µM) | myelination ([2]; 1 µM) | myelination ([2]; 5 µM)
CN1C(=O)CC[C@H]1c1cccnc1 [Cotinine] | 0.604 | 0.723 | -30.3 (inactive) | -28.1 (inactive)
CC(C)(C)NC(=O)[C@@H]1CN(Cc2cccnc2)CCN1C[C@@H](O)C[C@@H](Cc1ccccc1)C(=O)N[C@H]1c2ccccc2C[C@H]1O [Indinavir] | 0.908 | 0.894 | -20.5 (inactive) | -24.1 (inactive)
COc1ccc(Cl)cc1C(=O)NCCc1ccc(S(=O)(=O)NC(=O)NC2CCCCC2)cc1 [Glyburide] | 1.07 | 0.835 | 1.49 (inactive) | -10.7 (inactive)
CC(COc1ccccc1Cc1ccccc1)N1CCCCC1 (centres undefined) [Benproperine] | 0.726 | 0.819 | -8.06 (inactive) | -4.27 (inactive)
CC(C(O)c1ccc(O)cc1)N1CCC(Cc2ccccc2)CC1 (centres undefined) [Ifenprodil] | 0.348 | 0.136 | -70.3 (inactive) | -83.6 (inactive)
CN1CCN(C2=Nc3cc(F)ccc3Cc3ccccc32)CC1 [Fluperlapine] | 1.15 | 0.587 | 6.96 (inactive) | -12.9 (inactive)
CC[N+](C)(CC)CCOC(=O)C(O)(c1ccccc1)C1CCCCC1 (centres undefined) [Oxyphenonium] | 0.849 | 0.703 | -8.21 (inactive) | -6.58 (inactive)
CC(=O)SCC(Cc1ccccc1)C(=O)NCC(=O)OCc1ccccc1 (centres undefined) [Racecadotril] | 0.715 | 0.943 | -48.7 (inactive) | -8.19 (inactive)
C[C@@H]1O[C@@H](OC[C@H]2O[C@@H](Oc3c(-c4ccc(O)c(O)c4)oc4cc(O)cc(O)c4c3=O)[C@H](O)[C@@H](O)[C@@H]2O)[C@H](O)[C@H](O)[C@H]1O [Rutin] | 0.757 | 0.905 | -12 (inactive) | -4.44 (inactive)
CC(c1cc2ccccc2s1)N(O)C(N)=O (centres undefined) [Zileuton] | 0.599 | 0.628 | -6.73 (inactive) | -19.1 (inactive)
O=C(O)COCCN1CCN(C(c2ccccc2)c2ccc(Cl)cc2)CC1 (centres undefined) [Cetirizine] | 0.908 | 1.11 | -5.85 (inactive) | -4.35 (inactive)
NC(=O)c1ncn([C@@H]2O[C@H](CO)[C@@H](O)[C@H]2O)n1 [Ribavirin] | 1.17 | 1.03 | 3.44 (inactive) | 4.23 (inactive)
CC1(C)S[C@@H]2[C@H](/N=C/N3CCCCCC3)C(=O)N2[C@H]1C(=O)O [Amdinocillin] | 0.728 | 0.866 | -21.5 (inactive) | -5.42 (inactive)
CC(C(=O)O)c1ccc(CC2CCCC2=O)cc1 (centres undefined) [loxoprofen] | 0.944 | 0.875 | 1.34 (inactive) | -10.6 (inactive)
CC(=O)OCC(CCn1cnc2cnc(N)nc21)COC(C)=O [Famciclovir] | 0.681 | 0.977 | -22.4 (inactive) | -2.76 (inactive)
Nc1nc2c(ncn2COCCO)c(=O)[nH]1 [Acyclovir] | 0.568 | 1.1 | -11.9 (inactive) | 29.3 (inactive)
O=C(c1ccc(OCCN2CCCCC2)cc1)c1c(-c2ccc(O)cc2)sc2cc(O)ccc12 [Raloxifene] | 0.211 | 0.788 | -12.3 (inactive) | 13.4 (inactive)
N[C@@H]1CONC1=O [Cycloserine] | 0.562 ± 0.18 | 0.637 | -22.5 (inactive) | -32.4 (inactive)
CC(C)(C)NC[C@H](O)COc1nsnc1N1CCOCC1 [Timolol] | 0.869 | 1.02 | -4.47 (inactive) | -1.56 (inactive)
COCCCOc1ccnc(C[S+]([O-])c2nc3ccccc3[nH]2)c1C (centres undefined) [Rabeprazole] | 0.82 | 0.912 | -11.1 (inactive) | 10.6 (inactive)
COc1ccc2cc([C@H](C)C(=O)O)ccc2c1 [Naproxen] | 0.831 | 0.859 | -5.15 (inactive) | -4.96 (inactive)
COCCCC/C(=N\OCCN)c1ccc(C(F)(F)F)cc1 [Fluvoxamine] | 1.03 | 0.487 | -0.231 (inactive) | -9.1 (inactive)
COc1cc(C)c(Cc2cnc(N)nc2N)cc1OC [Ormetoprim] | 0.746 | 0.726 | -31.5 (inactive) | -40 (inactive)
CC(C)NCC(O)c1cc(O)cc(O)c1 (centres undefined) [Metaproterenol] | 0.313 | 0.371 | -16.5 (inactive) | -14.3 (inactive)
CCOC(=O)[C@H](CCc1ccccc1)N[C@@H](C)C(=O)N1Cc2ccccc2C[C@H]1C(=O)O [Quinapril] | 0.878 | 0.825 | -0.422 (inactive) | -6.78 (inactive)
Oc1c(Cl)cc(Cl)c2cccnc12 [Chloroxine] | 2.26 | – | -4.18 (inactive) | –

Compound | fiber score / MBP score ([1]; 1 µM) | fiber score / MBP score ([1]; 5 µM) | myelination ([2]; 1 µM) | myelination ([2]; 5 µM)
CC[C@@H](CO)NCCN[C@@H](CC)CO [Ethambutol] | 0.781 | 0.753 | -5.28 (inactive) | -6.9 (inactive)
c1ccc(CC2=NCCN2)cc1 [Tolazoline] | 0.396 | – | -13.6 (inactive) | –
COc1ccc(-c2oc3c(CC=C(C)C)c(O[C@@H]4O[C@H](CO)[C@@H](O)[C@H](O)[C@H]4O)cc(O)c3c(=O)c2O[C@@H]2O[C@@H](C)[C@H](O)[C@@H](O)[C@H]2O)cc1 [Icariin] | 0.673 | 0.958 | -14.4 (inactive) | -5.53 (inactive)
COC1=C(OC)C(=O)C(CCCCCCCCCCO)=C(C)C1=O [Idebenone] | 0.848 | – | -12.8 (inactive) | –
CCCCCCNC(=O)n1cc(F)c(=O)[nH]c1=O [Carmofur] | 0.54 | 0.729 | -30.6 (inactive) | -14.4 (inactive)
CN(CCOc1ccc(CC2SC(=O)NC2=O)cc1)c1ccccn1 (centres undefined) [Rosiglitazone maleate] | 0.752 ± 0.037 | – | -26.2 (inactive) | –
CC(=O)O[C@@]12CO[C@@H]1C[C@H](O)[C@@]1(C)C(=O)[C@H](O)C3=C(C)[C@@H](OC(=O)[C@H](O)[C@@H](NC(=O)OC(C)(C)C)c4ccccc4)C[C@@](O)([C@@H](OC(=O)c4ccccc4)[C@H]21)C3(C)C [Docetaxel] | 1.59 | 1.62 | 263 (active) | 257 (active)
COC(=O)C1=C(C)NC(C)=C(C(=O)OCC(C)C)C1c1ccccc1[N+](=O)[O-] (centres undefined) [Nisoldipine] | 0.773 | – | -11.1 (inactive) | –
CN(C)C(=O)C(CCN1CCC(O)(c2ccc(Cl)cc2)CC1)(c1ccccc1)c1ccccc1 [Loperamide] | 0.58 | 0.368 | -10.1 (inactive) | -21 (inactive)
COc1cc(-c2ccc(=O)[nH]n2)ccc1OC(F)F [Zardaverine] | 0.581 | 0.397 | -34.6 (inactive) | -42.4 (inactive)
CCN1CCN(c2cc3c(cc2F)c(=O)c(C(=O)O)cn3C2CC2)CC1 [Enrofloxacin] | 0.94 | 0.516 | -5.04 (inactive) | -19.3 (inactive)
CC(C)[N+]1(C)[C@@H]2CC[C@H]1C[C@@H](OC(=O)C(CO)c1ccccc1)C2 (some centres undefined) [Ipratropium] | 0.783 | 1.52 | 0.204 (inactive) | 32.8 (inactive)
CCCCCNC(=N)N/N=C/c1c[nH]c2ccc(OC)cc12 [Tegaserod] | 0.56 | – | -17.1 (inactive) | –
COc1ccc(CN2CCN(C(c3ccc(F)cc3)c3ccc(F)cc3)CC2)c(OC)c1OC [Lomerizine] | 1.05 | 0.643 | 14.1 (inactive) | -23.5 (inactive)
CCC1=C(C)CN(C(=O)NCCc2ccc(S(=O)(=O)NC(=O)N[C@H]3CC[C@H](C)CC3)cc2)C1=O [Glimepiride] | 1.06 | 0.96 | -3.14 (inactive) | -10.6 (inactive)
O=C1NC(C(=O)O)CS1 (centres undefined) [2-oxothiazolidine-4-carboxylic acid] | 0.704 | 0.758 | -34.3 (inactive) | -59.9 (inactive)
CNC[C@H](O)c1ccc(O)c(O)c1 [Epinephrine] | 0.884 | 3.29 | 2.28 (inactive) | 38.8 (inactive)
CCOC(=O)C1=C(C)NC(C)=C(C(=O)OCC)C1c1ccccc1/C=C/C(=O)OC(C)(C)C [Lacidipine] | 0.575 | – | -18.6 (inactive) | –
O=C1N(c2ccccc2)c2ccccc2C1(Cc1ccncc1)Cc1ccncc1 [Linopirdine] | 0.779 | 0.73 | -4.06 (inactive) | -12 (inactive)
O=C(O)CCNC(=O)c1ccc(/N=N/c2ccc(O)c(C(=O)O)c2)cc1 [Balsalazide] | 0.862 | 0.833 | -5.47 (inactive) | -9.22 (inactive)
Nc1nc(N)c2nc(-c3ccccc3)c(N)nc2n1 [Triamterene] | 1.39 | 1.62 | 68.5 | 461 (active)
CC(C)NCC(O)c1ccc(NS(C)(=O)=O)cc1 (centres undefined) [Sotalol] | 0.726 | 0.499 | -33.5 (inactive) | -60.5 (inactive)
CC[C@H]1OC(=O)[C@H](C)C(=O)[C@H](C)[C@@H](O[C@@H]2O[C@H](C)C[C@H](N(C)C)[C@H]2O)[C@](C)(OC)C[C@@H](C)C(=O)[C@H](C)[C@H]2N(CCCCn3cnc(-c4cccnc4)c3)C(=O)O[C@]12C [Telithromycin] | 0.819 | – | -3.78 (inactive) | –
CC[C@H]1OC(=O)[C@H](C)[C@@H](O[C@H]2C[C@@](C)(OC)[C@@H](O)[C@H](C)O2)[C@H](C)[C@@H](O[C@@H]2O[C@H](C)C[C@H](N(C)C)[C@H]2O)[C@](C)(O)C[C@@H](C)C(=O)[C@H](C)[C@@H](O)[C@]1(C)O [Erythromycin] | 0.767 | – | -11.1 (inactive) | –
O=c1c(O[C@@H]2O[C@H](CO)[C@H](O)[C@H](O)[C@H]2O)c(-c2ccc(O)c(O)c2)oc2cc(O)cc(O)c12 [Hyperoside] | 0.853 | – | -69.1 (inactive) | –
